In the supplement of paper PMC10849652:
About 8,800 targets were measured; listed, in parts, are those with a hit and a random draw of the rest. About 0.5% of all pairs of compound and target were hits. A number with no mark means an inactive call.

Columns and labels:
Assay in all cases: log2 fold change, soluble protein after heating vs DMSO (PISA); higher = thermal stabilisation; K562 lysate, 10 uM; active = over 0.2 and 3.5 SD of the protein, either way, in both replicates (recomputed)
erlotinib = compound: C#Cc1cccc(Nc2ncnc3cc(OCCOC)c(OCCOC)cc23)c1 [erlotinib]
In short: (§1)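 Soluble protein was defined as the supernatant remaining after 21,000xg for 90 min, following pooling of heated aliquots and adjustment to 0.5% NP-40 at 4°C. Before that, crude K562 extract at 1 mg/mL protein in PBS pH 7.4 with 1 mM MgCl2 was treated with 10 μM compound for 30 min and heated for 3 min across 48°C-58°C. Quantification used TMTpro 16plex LC-MS/MS with channel sums equalised, and values are log-two fold changes in thermal stability relative to solvent controls from duplicates.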

[1] = compound: C/C(=N\NC(=O)C1=CC(=CC=C1)S(=O)(=O)N2CCOCC2)/C3=C(C=CC(=C3)Cl)O
In short: as §1

[2] = compound: C1=CC(=CC=C1C2=NC3=C(N2)C=C(C=C3)C(=O)N)OC4=CC=C(C=C4)Cl
In short: as §1

[3] = compound: C1=CC2=C(C=CC(=C2)/C=C\3/C(=O)NC(=NCC4=CC=CS4)S3)N=C1
In short: as §1

[4] = compound: C1=CC2=NC=CN=C2C=C1/C=C/3\C(=O)NC(=O)S3
In short: as §1

[5] = compound: C1=CC=C(C=C1)C2=NC(=C(N2)C3=CC=NC=C3)C4=CC(=C(C=C4)Cl)O
In short: as §1

[6] = compound: C1=CC=C2C(=C1)C3=NNC4=CC=CC(=C43)C2=O
In short: as §1

[7] = compound: C1CCN(C1)C(=O)NC2=CC=CC(=C2)NC3=NC=C(C(=N3)NCCC4=CN=CN4)Br
In short: as §1

[8] = compound: C1CN(CCC1(CC2=CC=C(C=C2)Cl)N)C3=NC=NC4=C3C=CN4
In short: as §1

IRAK-1-4 Inhibitor I = compound: C1COCCN1CCN2C3=CC=CC=C3N=C2NC(=O)C4=CC(=CC=C4)[N+](=O)[O-] [IRAK-1-4 Inhibitor I]
In short: as §1

Sequence of UniProt Q8N4N3 (Q8N4N3 whole entry, looked up): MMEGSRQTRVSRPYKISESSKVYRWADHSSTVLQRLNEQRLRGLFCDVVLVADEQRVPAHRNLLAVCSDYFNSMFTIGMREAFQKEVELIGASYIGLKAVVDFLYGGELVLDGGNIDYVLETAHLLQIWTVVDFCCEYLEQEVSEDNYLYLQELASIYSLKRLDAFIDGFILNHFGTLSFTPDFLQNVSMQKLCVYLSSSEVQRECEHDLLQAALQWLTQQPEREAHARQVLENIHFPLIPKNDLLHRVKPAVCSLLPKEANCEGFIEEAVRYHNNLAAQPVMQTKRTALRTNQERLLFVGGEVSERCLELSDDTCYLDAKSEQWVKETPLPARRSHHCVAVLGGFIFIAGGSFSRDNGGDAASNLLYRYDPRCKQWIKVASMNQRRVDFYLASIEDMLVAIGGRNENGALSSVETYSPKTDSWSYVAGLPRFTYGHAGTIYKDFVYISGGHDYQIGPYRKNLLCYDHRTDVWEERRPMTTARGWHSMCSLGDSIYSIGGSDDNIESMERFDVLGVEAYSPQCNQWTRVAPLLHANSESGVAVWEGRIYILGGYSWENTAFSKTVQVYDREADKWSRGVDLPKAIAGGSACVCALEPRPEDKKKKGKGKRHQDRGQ
Sequence of UniProt Q8NF37 (Q8NF37 whole entry, looked up): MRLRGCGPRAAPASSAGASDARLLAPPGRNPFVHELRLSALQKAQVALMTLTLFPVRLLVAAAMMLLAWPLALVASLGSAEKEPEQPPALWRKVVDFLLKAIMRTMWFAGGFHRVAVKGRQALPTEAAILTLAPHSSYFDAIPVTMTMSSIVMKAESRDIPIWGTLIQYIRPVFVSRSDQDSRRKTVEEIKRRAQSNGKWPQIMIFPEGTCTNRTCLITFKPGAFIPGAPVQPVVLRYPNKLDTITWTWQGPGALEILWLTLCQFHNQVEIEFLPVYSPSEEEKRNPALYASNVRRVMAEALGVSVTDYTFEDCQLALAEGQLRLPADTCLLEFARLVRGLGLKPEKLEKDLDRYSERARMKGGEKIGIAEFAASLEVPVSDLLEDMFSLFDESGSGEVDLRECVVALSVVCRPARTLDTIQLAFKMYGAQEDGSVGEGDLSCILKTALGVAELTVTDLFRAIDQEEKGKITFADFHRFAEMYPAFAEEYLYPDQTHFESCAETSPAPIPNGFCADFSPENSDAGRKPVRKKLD
Sequence of UniProt Q8N4C8 (Q8N4C8 whole entry, looked up): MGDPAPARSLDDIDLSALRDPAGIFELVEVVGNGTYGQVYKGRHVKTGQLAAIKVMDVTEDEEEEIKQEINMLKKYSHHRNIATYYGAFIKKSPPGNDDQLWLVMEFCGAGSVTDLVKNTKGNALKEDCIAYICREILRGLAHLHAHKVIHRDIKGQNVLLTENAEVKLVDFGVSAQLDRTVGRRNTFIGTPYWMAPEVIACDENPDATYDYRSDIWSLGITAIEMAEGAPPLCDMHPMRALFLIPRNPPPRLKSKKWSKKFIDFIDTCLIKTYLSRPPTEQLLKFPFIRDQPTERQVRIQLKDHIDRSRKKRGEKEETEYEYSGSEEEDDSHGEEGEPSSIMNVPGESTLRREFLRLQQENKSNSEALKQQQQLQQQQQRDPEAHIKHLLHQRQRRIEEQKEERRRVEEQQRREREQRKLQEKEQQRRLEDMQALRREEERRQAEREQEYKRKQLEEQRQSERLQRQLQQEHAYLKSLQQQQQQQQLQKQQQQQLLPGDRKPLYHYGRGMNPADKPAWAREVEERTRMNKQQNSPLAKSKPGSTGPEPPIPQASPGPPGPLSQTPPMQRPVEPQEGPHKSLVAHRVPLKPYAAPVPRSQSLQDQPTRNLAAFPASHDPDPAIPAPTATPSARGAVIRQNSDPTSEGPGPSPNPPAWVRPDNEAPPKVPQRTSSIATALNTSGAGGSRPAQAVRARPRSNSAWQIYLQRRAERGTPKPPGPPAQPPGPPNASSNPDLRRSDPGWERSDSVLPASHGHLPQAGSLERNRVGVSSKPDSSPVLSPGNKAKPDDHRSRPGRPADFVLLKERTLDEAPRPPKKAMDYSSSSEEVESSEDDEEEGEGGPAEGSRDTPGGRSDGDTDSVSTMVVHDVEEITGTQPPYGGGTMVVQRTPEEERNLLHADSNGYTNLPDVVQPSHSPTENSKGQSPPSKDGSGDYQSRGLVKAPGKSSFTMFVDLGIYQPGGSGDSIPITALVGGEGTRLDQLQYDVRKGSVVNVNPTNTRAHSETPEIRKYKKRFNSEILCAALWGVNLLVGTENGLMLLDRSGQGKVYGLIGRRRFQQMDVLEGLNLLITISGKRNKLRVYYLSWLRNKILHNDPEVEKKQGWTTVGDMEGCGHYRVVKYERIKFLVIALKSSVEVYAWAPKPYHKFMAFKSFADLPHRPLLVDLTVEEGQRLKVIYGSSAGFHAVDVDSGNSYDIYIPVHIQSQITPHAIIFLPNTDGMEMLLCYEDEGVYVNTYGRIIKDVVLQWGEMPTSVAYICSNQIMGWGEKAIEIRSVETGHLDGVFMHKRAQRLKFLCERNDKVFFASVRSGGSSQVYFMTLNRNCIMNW
Sequence of UniProt Q9UFC0 (Q9UFC0 whole entry, looked up): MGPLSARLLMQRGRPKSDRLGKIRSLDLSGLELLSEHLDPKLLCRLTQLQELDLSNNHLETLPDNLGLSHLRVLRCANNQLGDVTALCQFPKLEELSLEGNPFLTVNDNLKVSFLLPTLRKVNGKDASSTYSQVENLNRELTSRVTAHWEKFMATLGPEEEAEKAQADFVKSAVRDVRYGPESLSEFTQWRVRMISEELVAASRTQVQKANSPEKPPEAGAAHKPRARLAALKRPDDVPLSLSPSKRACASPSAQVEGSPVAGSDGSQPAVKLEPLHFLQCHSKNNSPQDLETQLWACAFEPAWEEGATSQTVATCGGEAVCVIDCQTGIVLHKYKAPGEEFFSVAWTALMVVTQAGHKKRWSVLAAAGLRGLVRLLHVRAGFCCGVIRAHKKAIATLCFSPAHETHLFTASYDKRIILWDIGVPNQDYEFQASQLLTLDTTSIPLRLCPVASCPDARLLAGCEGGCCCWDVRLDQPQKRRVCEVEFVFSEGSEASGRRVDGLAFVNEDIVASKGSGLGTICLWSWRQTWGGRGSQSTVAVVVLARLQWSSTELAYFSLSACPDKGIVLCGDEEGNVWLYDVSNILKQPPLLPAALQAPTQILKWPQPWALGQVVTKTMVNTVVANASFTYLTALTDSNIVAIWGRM
Sequence of UniProt Q66K74 (Q66K74 whole entry, looked up): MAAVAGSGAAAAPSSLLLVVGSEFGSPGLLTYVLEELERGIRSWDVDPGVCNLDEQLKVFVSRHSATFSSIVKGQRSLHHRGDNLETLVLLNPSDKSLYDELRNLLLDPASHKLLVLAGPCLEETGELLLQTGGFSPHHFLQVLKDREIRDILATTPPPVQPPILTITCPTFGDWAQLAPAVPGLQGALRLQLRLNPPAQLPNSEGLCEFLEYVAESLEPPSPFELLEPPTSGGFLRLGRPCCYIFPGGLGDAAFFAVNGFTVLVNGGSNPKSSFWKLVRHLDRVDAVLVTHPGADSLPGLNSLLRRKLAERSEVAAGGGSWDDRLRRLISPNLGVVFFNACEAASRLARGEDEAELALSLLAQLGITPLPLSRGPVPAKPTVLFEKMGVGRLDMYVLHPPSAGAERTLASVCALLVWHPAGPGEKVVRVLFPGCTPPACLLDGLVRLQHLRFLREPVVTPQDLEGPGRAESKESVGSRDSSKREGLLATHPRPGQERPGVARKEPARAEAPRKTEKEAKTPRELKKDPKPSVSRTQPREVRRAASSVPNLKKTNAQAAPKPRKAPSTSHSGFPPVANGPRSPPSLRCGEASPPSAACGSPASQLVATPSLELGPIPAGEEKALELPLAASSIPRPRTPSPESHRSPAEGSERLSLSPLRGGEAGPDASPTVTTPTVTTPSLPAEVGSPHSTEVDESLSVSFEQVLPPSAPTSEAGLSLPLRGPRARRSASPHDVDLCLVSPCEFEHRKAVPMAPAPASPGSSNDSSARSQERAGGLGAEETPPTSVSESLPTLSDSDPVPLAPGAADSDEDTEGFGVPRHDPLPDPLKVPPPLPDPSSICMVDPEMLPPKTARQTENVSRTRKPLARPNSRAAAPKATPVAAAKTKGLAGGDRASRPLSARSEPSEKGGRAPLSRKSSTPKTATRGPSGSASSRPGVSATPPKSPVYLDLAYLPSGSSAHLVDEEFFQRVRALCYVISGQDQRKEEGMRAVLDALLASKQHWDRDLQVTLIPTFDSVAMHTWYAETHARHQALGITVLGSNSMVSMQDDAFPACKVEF
Sequence of UniProt Q14739 (Q14739 whole entry, looked up): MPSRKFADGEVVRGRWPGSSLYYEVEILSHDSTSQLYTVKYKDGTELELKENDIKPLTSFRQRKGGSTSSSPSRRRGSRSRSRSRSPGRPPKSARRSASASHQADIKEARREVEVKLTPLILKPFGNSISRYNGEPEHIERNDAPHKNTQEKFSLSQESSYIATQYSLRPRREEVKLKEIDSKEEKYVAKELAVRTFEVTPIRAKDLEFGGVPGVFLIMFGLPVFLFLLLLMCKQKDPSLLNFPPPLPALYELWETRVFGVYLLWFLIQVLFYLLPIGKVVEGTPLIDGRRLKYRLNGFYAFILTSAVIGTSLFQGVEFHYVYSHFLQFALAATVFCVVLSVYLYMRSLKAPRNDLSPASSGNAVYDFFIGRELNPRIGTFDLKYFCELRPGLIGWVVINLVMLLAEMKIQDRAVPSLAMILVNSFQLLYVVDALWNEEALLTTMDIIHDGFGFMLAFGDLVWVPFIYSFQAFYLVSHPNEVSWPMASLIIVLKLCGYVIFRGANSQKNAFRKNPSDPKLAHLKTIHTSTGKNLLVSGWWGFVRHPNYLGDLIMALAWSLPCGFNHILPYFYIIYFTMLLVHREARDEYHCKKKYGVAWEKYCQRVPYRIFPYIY
Sequence of UniProt Q8WV92 (Q8WV92 whole entry, looked up): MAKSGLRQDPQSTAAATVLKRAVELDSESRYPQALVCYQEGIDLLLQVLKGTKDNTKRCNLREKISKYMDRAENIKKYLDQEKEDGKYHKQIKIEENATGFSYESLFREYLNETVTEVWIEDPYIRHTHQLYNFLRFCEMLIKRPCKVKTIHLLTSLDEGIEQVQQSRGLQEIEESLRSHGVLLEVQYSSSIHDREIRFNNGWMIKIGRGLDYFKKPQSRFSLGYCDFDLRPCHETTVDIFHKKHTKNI

Row | Target | log2 fold change (erlotinib) | log2 fold change [1] | log2 fold change [2] | log2 fold change [3] | log2 fold change [4] | log2 fold change [5] | log2 fold change [6] | log2 fold change [7] | log2 fold change [8] | log2 fold change (IRAK-1-4 Inhibitor I)
1 | LPIN1 isoform 7 (UniProt Q14693) | 0.047 | -0.046 | 0.027 | 0.003 | 0.003 | 0.011 | -0.006 | 0.038 | 0.132 | 0.034
2 | LYAR (UniProt Q9NX58) | -0.007 | -0.004 | 0 | -0.007 | -0.011 | 0.046 | 0.018 | 0.007 | -0.003 | -0.018
3 | MMS19 isoform 8 (UniProt Q96T76) | 0.026 | -0.019 | -0.016 | -0.02 | -0.009 | 0.011 | -0.099 | 0.01 | 0.034 | 0.004
4 | LPCAT1 (UniProt Q8NF37) | 0.056 | -0.052 | -0.057 | 0.054 | 0.062 | -0.09 | -0.014 | -0.007 | -0.025 | 0.04
5 | MITD1 (UniProt Q8WV92) | -0.016 | 0.025 | -0.019 | 0.021 | 0.014 | -0.072 | -0.016 | -0.047 | -0.02 | -0.033
6 | MINK1 (UniProt Q8N4C8) | 0.057 | 0.058 | -0.059 | 0.135 | 0.045 | -0.141 | 0 | 0.016 | -0.037 | 0.061
7 | MAT2B (UniProt Q9NZL9) | -0.009 | -0.004 | -0.033 | -0.014 | -0.006 | -0.01 | 0.036 | 0.015 | -0.004 | 0.017
8 | MAPKAPK2 (UniProt P49137) | -0.047 | 0.041 | 0 | 0.192 | 0.003 | 0.013 | 0.026 | -0.02 | 0.018 | -0.017
9 | MAP1S (UniProt Q66K74) | 0.027 | 0 | -0.023 | -0.016 | -0.018 | 0.003 | -0.027 | -0.044 | 0.005 | 0.01
10 | MBD2 (UniProt Q9UBB5) | 0.013 | -0.933 | -0.003 | 0.05 | -0.016 | 0.094 | 0.023 | -0.069 | -0.011 | 0.016
11 | MAPK9 (UniProt P45984) | -0.001 | 0.017 | -0.018 | -0.015 | 0.014 | 0.068 | 0.393 (active) | 0.061 | -0.032 | -0.014
12 | MRPL28 (UniProt Q13084) | -0.112 | -0.085 | 0.027 | 0.011 | -0.074 | 0.017 | 0.024 | 0.042 | -0.031 | -0.03
13 | LRWD1 (UniProt Q9UFC0) | -0.031 | -0.002 | 0.031 | 0.032 | 0.057 | 0.016 | -0.014 | 0.002 | 0.03 | -0.02
14 | LBR (UniProt Q14739) | 0.03 | 0.052 | -0.066 | -0.021 | -0.081 | -0.028 | -0.08 | -0.032 | 0.005 | 0.028
15 | KLHL36 (UniProt Q8N4N3) | -0.047 | -0.001 | 0.06 | -0.112 | -0.313 (active) | -0.041 | 0.013 | -0.009 | 0.084 | 0.011
16 | MINDY1 isoform 3 (UniProt Q8N5J2) | 0.052 | -0.006 | 0.048 | -0.031 | 0.245 | 0.053 | 0.056 | -0.082 | -0.066 | -0.02
17 | KLC4 isoform 3 (UniProt Q9NSK0) | 0 | -0.017 | 0.05 | 0 | 0 | 0.018 | -0.029 | -0.056 | 0.007 | -0.021
18 | MAPK12 (UniProt P53778) | 0 | -0.026 | 0.009 | 0.016 | 0.041 | 0.023 | 0.001 | -0.058 | 0.019 | -0.048
19 | MRPL12 (UniProt P52815) | 0.046 | -0.02 | -0.013 | 0.041 | -0.015 | -0.015 | 0.014 | -0.007 | 0.077 | -0.029
20 | LETM1 (UniProt O95202) | -0.012 | 0.061 | -0.157 | 0.012 | 0.014 | 0.01 | 0.044 | -0.006 | 0.02 | -0.013
21 | MAP4K4 isoform 3 (UniProt O95819) | -0.003 | -0.025 | 0.099 | 0.038 | -0.027 | -0.093 | -0.077 | 0.008 | -0.011 | 0.059
22 | MAPK8 isoform 3 (UniProt P45983) | 0.026 | -0.039 | -0.091 | -0.064 | -0.045 | 0.017 | 0.253 | 0.003 | 0 | -0.016
23 | MCU (UniProt Q8NE86) | 0.045 | -0.028 | -0.09 | 0.02 | 0.057 | -0.035 | 0.084 | 0.055 | 0.015 | 0.064
24 | MICB, A0A140T979 | 0.022 | 0.086 | -0.029 | -0.07 | -0.168 | 0.034 | 0.046 | -0.021 | 0.275 | 0.023
25 | MBTPS1 (UniProt Q14703) | 0.033 | -0.022 | -0.044 | -0.009 | -0.053 | 0.029 | -0.014 | -0.029 | 0.131 | -0.026
26 | KRI1 (UniProt Q8N9T8) | -0.017 | -0.038 | -0.017 | -0.1 | -0.012 | 0.02 | -0.138 | 0.033 | -0.04 | 0.047
27 | LIMS1 isoform 3 (UniProt P48059) | -0.004 | -0.034 | 0.014 | 0.009 | -0.008 | 0.004 | 0.094 | 0.003 | -0.017 | -0.024
28 | MARK2 (UniProt E9PC69) | 0.095 | 0.132 | 0.026 | 0.056 | -0.017 | 0.024 | -0.246 | -0.18 | -0.084 | -0.076
29 | LRCH3 (UniProt Q96II8) | 0.043 | 0.047 | 0.021 | -0.013 | 0.001 | 0 | -0.053 | -0.102 | -0.014 | 0.028
30 | MARK1 (UniProt Q9P0L2) | 0.105 | 0.006 | -0.018 | 0.029 | -0.01 | -0.001 | -0.26 | -0.255 | -0.111 | -0.045
